Test results taken from PubChem BioAssay (Tox21).
Records with an inconclusive call do not appear. A call without a number means that no potency is given here. The source made the active and inactive calls. Calls come from the whole dose curve; as a rule, active = well fitted cell-killing curve with a large enough effect in the repeat runs; inconclusive = weak or mixed curves, or effect the other way; inactive = flat fitted curve, though single readings scatter.

Test: qHTS assay to identify small molecule antagonists of the estrogen receptor alpha (ER-alpha) signaling pathway using the BG1 cell line in the presence of 0.1 nM 17-beta-estradiol - cell viability counter screen (AID 1259241); note: nearly all actives have a fitted effect of over 40% in size
Conditions: VM7Luc4E2 (BG1) viability, CellTiter-Fluor protease, 22 h, 0.1 nM estradiol agonist added; series mostly up to 92.4 µM
Summary of the method: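 VM7Luc4E2 cells (endogenous full-length ER-alpha, 4xERE-luciferase), cultured 5 days in charcoal-stripped serum, exposed to compounds with 0.1 nM 17beta-estradiol (final) for 22 hr at 37C. Viability read in same wells as live-cell protease fluorescence after 30 min.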

Compound | Potency
C=CC(C)(O)CC/C=C(\C)CC (stereo not drawn) | inactive
C=C(C)C(=O)OC | inactive
CO/N=C(/C(=O)N[C@@H]1C(=O)N2C(C(=O)O)=C(Cn3nnc(C)n3)CS[C@H]12)c1csc(N)n1 | inactive
NC(=O)NC(=O)Cc1ccccc1 | inactive
C=C(C)[C@@H]1CC[C@@H](C)C[C@@H]1O | inactive
OC[C@@H](O)[C@H](O)[C@@H](O)[C@@H](O)CO | inactive
CCC(C)(CCC(C)C)C(=O)[O-].CCC(C)(CCC(C)C)C(=O)[O-].[Zn+2] (stereo not drawn) | inactive
O=S(=O)(O)CCO | inactive
CC(=O)OC(C)(C)Cc1ccccc1 | inactive
N#CCCOCCOCCC#N | inactive
CCCCCCCCOC(C)=O | inactive
CCC1Nc2cc(Cl)c(S(N)(=O)=O)cc2S(=O)(=O)N1 (stereo not drawn) | inactive
CO[Si](CCCS)(OC)OC | inactive
CCCCC(CC)COC(=O)c1ccccc1 (stereo not drawn) | inactive
CCOC(=O)CC#N | inactive
CCCCCC1CCCC(=O)O1 (stereo not drawn) | inactive
Cc1cc(C)cc([N+](=O)[O-])c1 | inactive
CCC(C)N (stereo not drawn) | inactive
CC(C)c1ccccc1O | inactive

Test: qHTS assay to identify small molecule antagonists of the androgen receptor (AR) signaling pathway using the MDA cell line in the presence of 0.5 nM R1881 - cell viability counter screen (AID 1259242); note: nearly all actives have a fitted effect of over 45% in size
Conditions: MDA-kb2 viability, CellTiter-Fluor protease fluorescence, 16 h; series mostly up to 92.4 µM
Summary of the method: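 Cells seeded at 3,000/well and allowed 5 hr at 37C, 0% CO2 before compound transfer and R1881 (0.5 nM final) addition; 16 hr later, live-cell protease fluorescence indicated cytotoxicity.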

Compound | viability change, negative = cytotoxic | Potency
Nc1ccc(/C=C/c2ccc(N)cc2S(=O)(=O)O)c(S(=O)(=O)O)c1 | 2% [at 0.349 µM] (inactive) | –
CC(C)C(=O)c1ccccc1 | – | inactive
O=S1(=O)CCCC1 | – | inactive
C=C(C)[C@@H]1CC[C@@H](C)C[C@@H]1O | – | inactive
O=C(COCCOCCOCC(=O)Nc1c(I)cc(I)c(C(=O)O)c1I)Nc1c(I)cc(I)c(C(=O)O)c1I | – | inactive
CN=C(NC#N)NCCSCc1csc(N=C(N)N)n1 | – | inactive
C=C[Si](C)(C)O[Si](C)(C)C=C | – | inactive
NC(=O)C1(N2CCCCC2)CCN(CCCC(=O)c2ccc(F)cc2)CC1 | – | inactive
CCN(CC)C(=O)C1CN2CCc3cc(OC)c(OC)cc3C2CC1OC(C)=O (stereo not drawn) | – | inactive
O=c1[nH]c(=O)c2[nH]c(=O)[nH]c2[nH]1 | -0.67% [at 8.39 µM] (inactive) | –
Cc1cccc(C(=O)O)c1[N+](=O)[O-] | – | inactive
C=CCOc1c(Br)cc(C(C)(C)c2cc(Br)c(OCC=C)c(Br)c2)cc1Br | – | inactive
C=CCOCC(CO)(COCC=C)COCC=C | – | inactive
C=CCOCC(O)CCl (stereo not drawn) | – | inactive
O=C1OC(=O)c2cc(Oc3ccc4c(c3)C(=O)OC4=O)ccc21 | – | inactive
Cc1cc(O)c2c(c1)C(=O)c1cccc(O)c1C2=O | – | inactive
CC(C)SCc1ccco1 | – | inactive
CCNC(=O)NCCCOc1cccc(CN2CCCCC2)c1 | – | inactive
CCC(=O)c1ccc(O)cc1 | – | inactive
